Measured values from PubChem BioAssay (NCI).
The panel holds about 79,000 compounds, 15% with a hit somewhere; the sample as a whole holds those more often. Values without a mark were called inactive. Activity calls are given as the source filed them. Cut-off read from the data, not from the text of the source: active = growth inhibition above about 70%; inactive = the rest.

Tests used:
[1] = NCI Yeast Anticancer Drug Screen. Data for the rad50 strain (AID 155);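 note: 0% = growth of vehicle-only cultures of the same strain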; settings: S. cerevisiae rad50 strain growth inhibition, hits give high values
Procedure, shortened: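 Cells are treated with compound, grown, and their growth is then scored against vehicle-only cultures of the same repair-deficient yeast strain.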

[2] = NCI Yeast Anticancer Drug Screen. Data for the mec2-1 strain (AID 157); settings: S. cerevisiae mec2-1 strain, hits give high values
Procedure, shortened: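 Compounds were applied to mec2-1 yeast cells. Their growth was then compared with that of vehicle-treated cultures to give growth inhibition.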

[3] = NCI Yeast Anticancer Drug Screen. Data for the sgs1 mgt1 strain (AID 161);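 note: 0% = growth of cultures given vehicle only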; settings: S. cerevisiae sgs1 mgt1 strain, hits give high values
Procedure, shortened: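 Compounds are added to genetically altered yeast, and growth is compared with cultures given vehicle alone to give percent inhibition.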

[4] = NCI Yeast Anticancer Drug Screen. Data for the cln2 rad14 strain (AID 165);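 note: 0% = growth equal to vehicle treated cultures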; settings: S. cerevisiae cln2 rad14 strain, hits give high values
Procedure, shortened: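 Strain: cln2 rad14 yeast, altered in cell cycle control and DNA damage repair. Read-out: growth inhibition vs vehicle.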

[5] = NCI Yeast Anticancer Drug Screen. Data for the bub3 strain (AID 167); settings: S. cerevisiae bub3 mutant strain, hits give high values
Procedure, shortened: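 Part of a panel of yeast mutants defective in DNA damage repair or cell cycle regulation. Each strain is grown with compound, and inhibition is calculated relative to solvent-treated cultures.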

[6] = NCI Yeast Anticancer Drug Screen. Data for the mlh1 rad18 strain (AID 175); settings: S. cerevisiae mlh1 rad18 strain growth inhibition, hits give high values
Procedure, shortened: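 A repair-deficient yeast strain is exposed to test compound, and growth is scored relative to vehicle-treated controls.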

[7] = at 5.0 µM (retest, dose inferred, filed as 0.5)
[8] = at 50.0 µM (retest, dose inferred, filed as 5.0)

| SMILES | growth inhibition [1, 7] | growth inhibition [1, 8] | growth inhibition ([1]; at 50.0 µM) | growth inhibition [2, 7] | growth inhibition [2, 8] | growth inhibition ([2]; at 50.0 µM) | growth inhibition [3, 7] | growth inhibition [3, 8] | growth inhibition ([3]; at 50.0 µM) | growth inhibition [4, 7] [%] | growth inhibition [4, 8] | growth inhibition ([4]; at 50.0 µM) | growth inhibition [5, 7] | growth inhibition [5, 8] | growth inhibition ([5]; at 50.0 µM) | growth inhibition [6, 7] | growth inhibition [6, 8] | growth inhibition ([6]; at 50.0 µM) |
| --- | --- | --- | --- | --- | --- | --- | --- | --- | --- | --- | --- | --- | --- | --- | --- | --- | --- | --- |
| COc1ccc(Br)c2c1CC(C(=O)O)CC2 (stereo not drawn) | -29% | -23% | 8% | -26% | 26% | 4.05% | -33% | -22% | -10.1% | 6 | 6% | -17.2% | -13% | 13% | 11.9% | -20% | -19% | 2.8% |
| O=C(CS)Nc1ccccc1 | 13% | 89% (active) | 65.4% | 18% | 91% (active) | 57.2% | 14% | 93% (active) | 61.1% | 9 | 87% (active) | 47.5% | 3% | 84% (active) | 56.2% | 16% | 95% (active) | 84.1% (active) |
| CCCCCCCCN(CCCCCCCC)C(=O)C(C)O (stereo not drawn) | 14% | 98% (active) | 98.7% (active) | -2% | 98% (active) | 89.2% (active) | 20% | 99% (active) | 97.7% (active) | 9 | 97% (active) | 81.7% (active) | 6% | 99% (active) | 97.5% (active) | 27% | 98% (active) | 94% (active) |
| Cc1cccc2c1nc1ccccc1[n+]2C | -2% | 97% (active) | 98.3% (active) | 7% | 97% (active) | 97.7% (active) | -2% | 97% (active) | 98.5% (active) | 2 | 96% (active) | 87.8% (active) | -2% | 91% (active) | 98.2% (active) | 6% | 95% (active) | 97.5% (active) |
| Cc1ccc(Nc2nc(C)c(C(/C=C/c3ccc4c(c3)OCO4)=N/Nc3ccc([N+](=O)[O-])cc3[N+](=O)[O-])s2)c([N+](=O)[O-])c1 | 43% | 43% | 53.5% | 36% | 36% | 69% | 37% | 37% | 89.5% (active) | 23 | 23% | 68.2% | 33% | 33% | 67.7% | 37% | 37% | 81.7% (active) |
| O=C1CC(c2ccccc2)NN1 (stereo not drawn) | -108% | 92% (active) | 90.9% (active) | -42% | 94% (active) | 90.5% (active) | -51% | 89% (active) | 69.8% | -62 | 93% (active) | 87.8% (active) | -71% | 87% (active) | 88.2% (active) | -114% | 93% (active) | 86.5% (active) |
| NC(CCCCCC(N)C(=O)O)C(=O)O (stereo not drawn) | -165% | -146% | 15.1% | -50% | -54% | 9.1% | -66% | -66% | 14.9% | -60 | -83% | 76.8% (active) | -67% | -71% | 18.8% | -241% | -121% | 3.05% |
| COC(=O)c1ccc(-c2ccccc2)cc1 | -1% | 83% (active) | 82.3% (active) | 1% | 94% (active) | 99.2% (active) | 3% | 82% (active) | 98% (active) | -2 | 55% | 44.2% | 10% | 92% (active) | 96% (active) | 2% | 86% (active) | 96.8% (active) |
| CNc1ccc(C(=O)NC(CCCCNC(=O)OCc2ccccc2)C(=O)OC)cc1 (stereo not drawn) | -3% | -1% | 93.8% (active) | 1% | 10% | 95% (active) | -18% | -17% | 97.9% (active) | -5 | 2% | 58.1% | -4% | 0% | 95.6% (active) | 2% | -9% | 98.6% (active) |
| CCN(c1ccc(C=O)cc1)c1ccc([N+](=O)[O-])cc1[N+](=O)[O-] | 3% | 33% | 50.5% | -1% | 30% | 26.2% | 3% | 70% (active) | 74% (active) | 1 | 11% | 18.2% | 2% | 23% | 7.85% | 8% | 59% | 38.7% |
| Clc1ccc(Cc2nc3ccccc3s2)c(Cl)c1 | 39% | 98% (active) | 90.8% (active) | 36% | 99% (active) | 93.3% (active) | 43% | 99% (active) | 94.1% (active) | 34 | 89% (active) | 91.5% (active) |  |  |  | 57% | 99% (active) | 92.5% (active) |
| O=C1c2ccccc2C(=O)c2cc(S(=O)(=O)Cl)ccc21 | 68% | 99% (active) | 76.1% (active) | 97% (active) | 99% (active) | 60.9% | 94% (active) | 98% (active) | 69.2% | 55 | 99% (active) | -49.5% |  |  |  | 59% | 99% (active) | 75.8% (active) |
| Cc1cc2ccc(N)nc2[nH]c1=O | -7% | -4% | 25.6% | -2% | -3% | 27.2% | -4% | 0% | 10.3% |  |  |  | 1% | 5% | 12.7% | -2% | 1% | 24.8% |
| CCCCCCCCCCCCCCCC(=O)NCC[N+](CC)(CC)Cc1ccc(C[N+](CC)(CC)CCNC(=O)CCCCCCCCCCCCCCC)cc1 | 99% (active) | 99% (active) | 99.3% (active) | 99% (active) | 100% (active) | 99.6% (active) | 99% (active) | 100% (active) | 99.5% (active) |  |  |  | 98% (active) | 99% (active) | 99.5% (active) | 97% (active) | 99% (active) | 99.3% (active) |
| O=C(CSc1nnc(Cc2ccccc2)o1)Nc1ccc(Cl)cc1 | -20% | 87% (active) | 16.1% | -5% | 54% | 15.2% |  |  |  | 18 | 79% (active) | 35% | 4% | 91% (active) | 26.2% | -5% | 91% (active) | 28.8% |
| COc1ccc(C(=O)C(C(c2ccccc2)N2CCc3ccccc3C2)N2CCc3ccccc3C2)cc1 (stereo not drawn) | 3% | 22% | 27.4% | -2% | 2% | 15.2% | 0% | -6% | 12.2% |  |  |  | -3% | 4% | 78.3% (active) | -1% | 6% | 27.6% |
| CCCCNCc1c(O)ccc2ccccc12 | 14% | 99% (active) | 99.1% (active) | 3% | 99% (active) | 99.2% (active) | 17% | 99% (active) | 99.1% (active) | 10 | 98% (active) | 95.8% (active) |  |  |  | 36% | 99% (active) | 99.2% (active) |
| CCCCCCCCC1(C(=O)OCCN(CC)CC)CCCCC1 | 8% | 99% (active) | 99.8% (active) | 0% | 100% (active) | 99.8% (active) | 36% | 99% (active) | 99.5% (active) |  |  |  | 22% | 99% (active) | 99.2% (active) | 12% | 98% (active) | 99.7% (active) |
| O=C(Oc1cc([N+](=O)[O-])ccc1Cl)Oc1cc([N+](=O)[O-])ccc1Cl | -6% | 97% (active) | 97.5% (active) | 0% | 99% (active) | 99.5% (active) |  |  |  | 0 | 98% (active) | 97.9% (active) | -9% | 98% (active) | 98.8% (active) | -5% | 98% (active) | 98.6% (active) |
| CCC(C(c1ccc(Cl)cc1)c1ccc(Cl)c(Cl)c1)[N+](=O)[O-] (stereo not drawn) | 4% | 12% | 8.3% | 0% | 17% | -4.05% | 4% | 12% | 14.1% |  |  |  | 19% | 38% | 47.5% | 1% | 32% | 5.3% |
| Cn1cc(-c2c3c(cc4c2OCO4)OCO3)c2ccccc21 | 4% | 99% (active) | 99.2% (active) | -3% | 98% (active) | 99.2% (active) | 2% | 99% (active) | 99.3% (active) | -9 | 96% (active) | 98.8% (active) | -2% | 99% (active) | 99.2% (active) | -1% | 99% (active) | 99.3% (active) |
